Experimental data published in the supplement of paper PMC6555819.

How the values were obtained:
Assay in all cases: PBM binding z-score (relative to random genomic background probes); higher = stronger binding; sequences stand for … in GC…GCGATTGACAGCGTAGAATGAAGG
[1] = tested on: FXR:RXRa (NR concentration 270 nM, RXRa partner concentration 90 nM)
Outline: (§1)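 On custom Agilent 4×180K arrays, double-stranded probes with 34-nt variable regions carried direct-repeat seeds, single-nucleotide variants, half-site ablations or random human genomic background. Ligand-free nuclear receptor dimers were applied for 1 h, and binding was read with antibodies against each partner (one per run). Binding z-scores come from regression-normalized fluorescence, with the random background probes as reference.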

[2] = tested on: LXRa:RXRa (NR concentration 270 nM, RXRa partner concentration 90 nM)
Outline: as §1

[3] = tested on: LXRa homodimer (NR concentration 270 nM)
Outline: as §1

[4] = tested on: LXRb:RXRa (NR concentration 270 nM, RXRa partner concentration 90 nM)
Outline: as §1

[5] = tested on: LXRb homodimer (NR concentration 270 nM)
Outline: as §1

[6] = tested on: PPARa:RXRa (NR concentration 270 nM, RXRa partner concentration 90 nM)
Outline: as §1

[7] = tested on: PPARg:RXRa (NR concentration 180 nM, RXRa partner concentration 90 nM)
Outline: as §1

[8] = tested on: PPARg:RXRa 270nM:90nM, anti-RXR (NR concentration 270 nM, RXRa partner concentration 90 nM)
Outline: as §1

[9] = tested on: PPARg:RXRa 30nM:10nM, anti-RXR (NR concentration 30 nM, RXRa partner concentration 10 nM)
Outline: as §1

[10] = tested on: PPARg:RXRa 90nM:30nM, anti-RXR (NR concentration 90 nM, RXRa partner concentration 30 nM)
Outline: as §1

[11] = tested on: PPARg:RXRa DBDmut IVT, anti-RXR (DBD mutation: RXRa K156A/R161A, NR concentration 270 nM, RXRa partner concentration 90 nM)
Outline: as §1

[12] = tested on: PPARg:RXRa IVT, anti-PPARg (NR concentration 270 nM, RXRa partner concentration 90 nM)
Outline: as §1

[13] = tested on: PPARg DBDmut:RXRa IVT, anti-PPARg (DBD mutation: PPARg1 K132A/R137A, NR concentration 270 nM, RXRa partner concentration 90 nM)
Outline: as §1

[14] = tested on: PPARg DBDmut IVT, anti-PPARg (DBD mutation: PPARg1 K132A/R137A, NR concentration 270 nM)
Outline: as §1

[15] = tested on: PPARg homodimer (NR concentration 180 nM)
Outline: as §1

[16] = tested on: PXR:RXRa (NR concentration 270 nM, RXRa partner concentration 90 nM)
Outline: as §1

[17] = tested on: PXR homodimer (NR concentration 270 nM)
Outline: as §1

[18] = tested on: RARa:RXR (NR concentration 270 nM, RXRa partner concentration 90 nM)
Outline: as §1

[19] = tested on: RARa homodimer (NR concentration 270 nM)
Outline: as §1

[20] = tested on: RARb:RXRa (NR concentration 270 nM, RXRa partner concentration 90 nM)
Outline: as §1

Sequence | PBM binding z-score [1] | PBM binding z-score [2] | PBM binding z-score [3] | PBM binding z-score [4] | PBM binding z-score [5] | PBM binding z-score [6] | PBM binding z-score [7] | PBM binding z-score [8] | PBM binding z-score [9] | PBM binding z-score [10] | PBM binding z-score [11] | PBM binding z-score [12] | PBM binding z-score [13] | PBM binding z-score [14] | PBM binding z-score [15] | PBM binding z-score [16] | PBM binding z-score [17] | PBM binding z-score [18] | PBM binding z-score [19] | PBM binding z-score [20]
ATATGTAGGTTAAGGGTCATTCAGGTTGGTTCGC | 5.11 | 5.05 | 3.62 | 4.41 | 1.4 | 6.68 | 11.5 | 9.78 | 10.3 | 11.1 | 7.43 | 7.64 | 1.5 | 1.61 | 4 | 5.48 | 2.98 | 5.87 | 2.71 | 3.79
CATACTGGGCCAAAGGTCATTGATTCCAATGCTC | 5.32 | 5.39 | 4.2 | 5.17 | 1.29 | 6.71 | 11.9 | 10.1 | 10.1 | 11.1 | 4.86 | 6.31 | 1.88 | 1.07 | 3.77 | 5.52 | 1.72 | 6.32 | 1.82 | 4.71
AGAATGAGTTTAAGATCAGGGAAACAGAATACAT | -0.0291 | -0.0527 | -0.102 | -0.0907 | -0.243 | -0.0432 | 0.814 | -0.0778 | 0.203 | 0.0165 | -0.319 | -0.227 | 0.514 | 0.367 | 0.191 | 0.341 | 0.729 | 0.163 | 0.965 | 0.406
ATATGTAGGTTACGGGTCATTCAGGTTGGTTCGC | 3.73 | 3.96 | 2.11 | 3.61 | 0.71 | 5.56 | 9.4 | 8.21 | 6.67 | 8.55 | 7.79 | 7.99 | 5.13 | 4.88 | 3.88 | 4.78 | 1.67 | 4.07 | 1.28 | 2.92
CCGAGTAGGTCATGGGGCATTCAGGCAACGGTGA | 4.82 | 3.04 | 0.422 | 2.42 | -0.503 | 4.92 | 8.14 | 7.29 | 6.6 | 7.69 | 5.78 | 6.73 | 0.331 | -0.486 | 2.5 | 2.15 | -0.103 | 3.58 | 0.815 | 3.78
TGAATGAGGTTATAAGATCAGTGAACGTTGCAAA | 1.18 | 1.34 | -0.254 | 1.17 | -0.0173 | 2.66 | 1.29 | 1.72 | 0.94 | 1.35 | 1.21 | 1.6 | 1.17 | 0.745 | 0.394 | 0.814 | 0.0458 | 1.62 | 0.171 | 1.25
AATACAGGGTCAACGTAGGCCAGAGTACGCACAG | 7.15 | 6.18 | 1.92 | 4.41 | 1.47 | 5.88 | 6.89 | 6.32 | 2.82 | 4.85 | 3.16 | 4.2 | 1.64 | 1.2 | 2.78 | 5.23 | 0.288 | 5.45 | 1.71 | 4.6
